Screening results as filed in PubChem BioAssay.
SMN2 splice enh: qHTS Assay for Enhancers of SMN2 Splice Variant Expression; Potency, µM (series often up to 46.1 µM), without a hit: at the top dose activity change, positive = activation, actives largely listed as activators; AID 1458, 2008; 210,000 tested, 2.8% active; HEK293 SMN2-luciferase splicing reporter, luminescence, 30-36 h; further: % of control where 0% means no effect; nearly all actives have a fitted effect of over 55% in size
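HEK293 cells carry an SMN2 […]–luciferase reporter in which exon 7 inclusion puts luciferase in frame. Cells were plated 10-12 h before compound addition, then incubated 30-36 h at 37C. ONE-Glo luminescence was read; sodium butyrate at 4.5 mM final served as control.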
Rab9 prom act: qHTS Assay for Rab9 Promoter Activators; Huh7 Rab9 promoter-luciferase reporter, luminescence, 24 h; 320,000 tested, 2.8% active; AID 485297, 2010; Potency, µM (series often up to 9.22 µM), for the others: at the highest dose activation, negative = inhibition, usual class: activators; further: % of control where 0% means no effect; nearly all actives have a fitted effect of over 60% in size
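Luminescence read-out: Huh7 cells stably expressing Rab9-luciferase, treated 24 h with compound at 37 °C, then lysed with luciferase reagent for 10 min at ambient before reading.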
FLuc counter: qHTS profiling assay for firefly luciferase inhibitor/activator using purifed enzyme and Km concentrations of substrates (counterscreen for miR-21 project); Luciferin 4-monooxygenase (Photinus pyralis), P08659; Potency, µM (series often up to 57.5 µM), inactives show top-dose activity change, negative = inhibition, usual class: inhibitors; 360,000 tested, 6.9% active; purified FLuc, Km substrates, luminescence inhibition;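 further: plate controls were vehicle for no effect and reference inhibitor for full effect; nearly all actives have a fitted effect of over 55% in size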
Target sequence (P08659 whole entry, looked up): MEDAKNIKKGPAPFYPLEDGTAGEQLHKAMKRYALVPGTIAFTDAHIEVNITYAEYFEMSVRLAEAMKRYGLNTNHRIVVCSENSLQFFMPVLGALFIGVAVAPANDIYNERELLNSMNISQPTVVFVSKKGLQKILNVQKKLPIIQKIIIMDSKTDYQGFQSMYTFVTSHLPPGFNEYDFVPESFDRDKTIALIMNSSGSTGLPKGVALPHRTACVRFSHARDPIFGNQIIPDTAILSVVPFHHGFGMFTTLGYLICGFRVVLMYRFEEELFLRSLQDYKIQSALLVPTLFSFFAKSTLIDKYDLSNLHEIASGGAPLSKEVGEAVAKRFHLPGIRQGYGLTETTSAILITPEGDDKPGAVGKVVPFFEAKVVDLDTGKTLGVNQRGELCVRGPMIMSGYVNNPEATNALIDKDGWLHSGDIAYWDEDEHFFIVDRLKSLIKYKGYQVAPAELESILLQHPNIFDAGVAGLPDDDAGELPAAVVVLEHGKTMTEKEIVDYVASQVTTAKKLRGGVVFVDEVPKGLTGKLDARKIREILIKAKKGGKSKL
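Purified P. pyralis luciferase (10nM final) with 10uM D-luciferin and 10uM ATP (Km levels) in 50mM Tris acetate pH 7.5, 10mM Mg acetate, 0.01% Tween-20, 0.05% BSA; qHTS 6-point titration, ~60 µM downward; luminescence read.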
NPC1 promoter act: qHTS Assay for NPC1 Promoter Activators; Potency, µM (highest dose often 9.22 µM), inactives show at the highest dose activation, actives largely listed as activators; 320,000 tested, 2.4% active; Huh7 NPC1 promoter luciferase reporter, 24 h; AID 485313, 2010; further: % of control where 0% means no effect; nearly all actives have a fitted effect of over 60% in size
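Stable NPC1-promoter luciferase Huh7 line; cpd (DMSO) 24 h, 37 °C, 5% CO2; Amplite luciferase reagent 10 min RT; luminescence readout. qHTS format.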
ELG1 genotox: qHTS screen for small molecules that induce genotoxicity in human embryonic kidney (HEK293T) cells expressing luciferase-tagged ELG1; HEK293T ELG1-luciferase reporter, luminescence, 16 h; Potency, µM (top dose mostly 46 µM), without a hit: at the highest dose activity change, positive = activation, actives largely listed as activators; 330,000 tested, 1.3% active; AID 504466, 2011; further: % of control where 0% means no effect; nearly all actives have a fitted effect of over 60% in size
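HEK293T cells expressing luciferase-tagged ELG1 were treated with compound or DMSO for 16 hr at 37°C. Luciferase activity was then read after 30 min with ONE-Glo at room temperature; rising signal flags genetic stress.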
Numbers without * were called inactive; ? = inconclusive; . = no result shown; [ ] = another dose, or the depositor's remark. Compounds with a hit are over-represented: about 7.4% of the library has one in this group of screens. The call rests on the fitted dose curve; in most records, active means well fitted curve in the direction sought with a large enough effect; inconclusive means small, poorly fitted or top-dose-only effect, or another doubt; inactive means no such curve, though single readings can be large; an effect the other way counts as inactive or inconclusive. Potency means the concentration at half of the fitted maximal effect.

SMILES	SMN2 splice enh	Rab9 prom act	FLuc counter	NPC1 promoter act	ELG1 genotox
CCc1ccc(C(=O)CSc2ncn[nH]2)cc1	2%	?	17µM*	20%	?
COc1ccc(/C=N/NS(C)(=O)=O)c(OC)c1	-5%	-3%	5%	-8%	-3%
O=C(O)c1ccc(CO)o1	-1%	.	.	.	.
CCOC(=O)C1CCCN(c2ncnc3c2cnn3-c2cccc(C)c2)C1 (centres undefined)	17%	28%	24µM*	24%	?
O=C(COc1ccc2c(c1)CCC2)Nc1ccccn1	.	3.2µM*	0.17µM*	4µM*	?
Cc1csc2ncc(C(=O)Nc3ccccc3F)c(=O)n12	13µM*	?	?	?	12µM*
COc1ccc(/C=C2\CCC/C(=C\C=N\N(C)C)C2=O)cc1	-19%	19%	11µM*	6%	5%
CCOC(=O)N1CCN(C(=O)Cn2nc(C)n3nc(-c4ccc(CC)cc4)cc3c2=O)CC1	.	6%	4.8µM*	6%	14%
COCc1nc(-c2ccc(-c3ccc(C)cc3)nc2OC)no1	-3%	?	17µM*	18%	15%
CC(C)C(NC(=O)c1ccc(Cl)c([N+](=O)[O-])c1)C(=O)NCc1ccccn1 (centres undefined)	.	.	.	.	2%
CN1CCSc2ccc(C(=O)Nc3ccc(Cl)cc3)cc21	.	3.5µM*	?	2.8µM*	?
O=C(O)c1cc(-c2ccc(/C=C3/SC(=S)N(Cc4ccccc4)C3=O)o2)ccc1Cl	19%	28%	?	23%	-8%
CC(C)Nc1ncnc2c1cnn2-c1ccccc1	0.63µM*	0.35µM*	2.4µM*	1.4µM*	?
O=C(Nc1cccc(Cl)c1)c1ccc2c(c1)SC1=NS(=O)(=O)CCN12	30%	-10%	4%	-5%	1%
O=C(O)c1ccccc1CSc1nc2ccccc2o1	?	?	11µM*	4.5µM*	?
O=C(CCc1nnc(Cc2c[nH]c3ccccc23)o1)NC1CCCC1	.	-3%	4%	-8%	0%
CC(=O)N1CCCC1c1nc2ccccc2n1Cc1ccccc1F (centres undefined)	.	.	-11%	.	.
O=C(O)[C@H]1O[C@H]1C(=O)O	-13%[9.22 µM]	.	.	.	.
COc1cc(Cl)c(C)cc1NC(=O)CSc1ncc(S(=O)(=O)c2ccc(C(C)(C)C)cc2)c(=O)[nH]1	6%	.	?	.	.
CCc1ccc(N=c2c([N+](=O)[O-])nn(-c3ccc4c(c3)OCCO4)n2O)cc1	.	?	?	16%	5%
CCOc1ccc(/C=N/NC(=O)c2cc(-c3ccco3)nc3ccccc23)cc1	?	0%	?	-3%	16%
Cc1cc(NC(=O)c2ccccc2Cl)ccc1NC(=O)c1ccccc1Cl	.	17%	12µM*	17%	-1%
O=C(CSc1nnc(-c2ccccc2Cl)o1)Nc1ccc2c(c1)OCCO2	14µM*	?	?	29%	?
CC(C(=O)O)N1C(=O)/C(=C/C=C/c2ccco2)SC1=S (centres undefined)	-9%	1%	17µM*	8%	0%
O=C(Nc1ccc2oc(=O)ccc2c1)c1ccc2ccccc2c1	.	?	9.5µM*	?	9%
SMILES	SMN2 splice enh	Rab9 prom act	FLuc counter	NPC1 promoter act	ELG1 genotox
CC(=O)Nc1ccc(C(=O)Nc2ccc3c(c2)OCO3)cc1	3%	24%	?	16%	13%
COc1cc(NC(=O)c2c(C)nn(-c3ccc(F)cc3)c2-n2cccc2)cc(OC)c1	.	.	0%	.	.
COc1cccc(C(=O)Nc2cc3cc(OC)ccc3oc2=O)c1	2%	.	0%	.	.
CC[n+]1c(/C=C/c2ccc(N(C)C)cc2)ccc2ccccc21	-116%	-51%	?	-28%	3%
Cc1nn2c(C)c(C(=O)N3CCN(c4ccc(Cl)cc4)CC3)cnc2c1-c1ccc(F)cc1	.	.	-10%	.	.
Cc1c(Cl)cccc1NC(=O)c1cc(-c2ccc3c(c2)OCO3)on1	-3%	.	-1%	.	.
Cc1oc2c(c1C(=O)NCc1cccc(Br)c1)C1=NCCN1C=N2	.	.	0%	.	.
Cc1cc(C)n(CCc2nc(-c3ccc(F)cc3)cs2)n1	.	6%	-19%	-1%	-2%
COc1cccc(NC(=O)C2COc3ccccc3O2)c1 (centres undefined)	.	24%	27µM*	?	?
CC(C)(C)c1ccc(C(=O)NCCCNC(=O)c2ccccn2)cc1	.	-3%	17µM*	-5%	1%
CC(C)Oc1ccc(C(=O)Nc2ccc(NC(=O)c3ccco3)c(Cl)c2)cc1	-10%	?	0.54µM*	?	2%
O=C(COC(=O)c1ccccc1F)NC1CCCC1	.	-1%	24µM*	-2%	1%
O=C(COc1ccc(Cl)cc1[N+](=O)[O-])N1CCCCCC1	11%	1%	-6%	0%	-1%
COc1ccc(CCNC(=O)CCC(=O)N2CCOc3ccc(Cl)cc32)cc1OC	.	7%	-9%	2%	0%
c1cnc(SCCCOc2ccc3ccccc3c2)nc1	16%	?	17µM*	?	21µM*
CCc1ccc(-n2c(C)cc(/C=N/NC(=O)OC)c2C)cc1	3%[1.84 µM]	2%	19µM*	1%	14%
COc1cccc(NC(=O)c2ccc3c(c2)N(C)CCS3)c1	.	3.5µM*	2.7µM*	1.3µM*	?
O=C(CCCNC(=O)c1ccc(Cl)cc1)Nc1ccc(Br)cc1	.	3%	5%	7%	1%
O=C(c1cc(Cl)nc2ccccc12)N1CCCCC1	-17%	4%	6%	3%	-2%
CCOC(=O)c1cnc(-c2ccccc2)nc1C(F)(F)F	-4%	6%	?	-2%	3%
Oc1c(N=Nc2ccccc2)sc2ccccc12	.	3.2µM*	0.38µM*	?	2.3µM*
O=C(Nc1ccc2c(c1)OCO2)NC1CCN(Cc2ccccc2)CC1	?	2%	17µM*	12%	?
CC12COC3(C(=O)Nc4ccc5ccccc5c4)CC1CCC32C (centres undefined)	11µM*	?	15µM*	?	?
O=C(Cn1cnnn1)NC1CCCN(Cc2ccccc2F)C1 (centres undefined)	.	0%	-1%	-2%	0%
